We go through six molecules from PubChem BioAssay (EPA / NIEHS).

Molecules are shown by their SMILES. Several values for one entry are separate records, joined by “and”; a condition that tells them apart may be missing. Equal entries are not always repeated. Some structures have more than one record in an assay (separate samples or runs), and their calls can disagree. Activity calls are given as the source filed them. How the source made its calls: active means hit-call score of the fitted dose curve at least 0.9, where 1 is the maximum; inactive means score below 0.9.

Experiment [1] in a line: ATG_CRE_CIS: Attagene CIS-FACTORIAL HepG2 Assay for human cAMP Responsive Element (CRE) binding protein 3 (AID 2282926). The conditions noted are these: HepG2 CRE cis-reporter, Attagene multiplexed mRNA; actives raise or lower the signal. In short, it runs like this:
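Cells carrying cis-regulated reporter constructs respond through their own endogenous factors. After 24 h treatment, RNA is reverse-transcribed, amplified, labelled and sized by capillary electrophoresis; up- and down-regulation are both scored against vehicle.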

Experiment [2] in a line: ATG_CMV_CIS: Attagene CIS-FACTORIAL HepG2 Assay for human CMV (Internal Marker) (AID 2282928).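 Further: endpoint acts as a background internal control marker rather than a target.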 The conditions noted are these: HepG2 CMV promoter reporter, transcription factor profiling; actives raise or lower the signal. In short, it runs like this:
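Reporter transcripts from transfected HepG2 cells are isolated after 24 h of chemical dosing, reverse-transcribed and amplified. Fragments labeled with 6-FAM are cut with HpaI and quantified by capillary electrophoresis; DMSO defines baseline.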

The nature of experiment [3]: ATG_DR4_LXR_CIS: Attagene CIS-FACTORIAL HepG2 Assay for human Liver X Receptor (LXR), DR4 submotif (AID 2282929). Particulars: HepG2 Attagene DR4 cis-reporter, mRNA transcription; actives raise or lower the signal. In short, it runs like this: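 Endogenous factor activity at a DR4 cis-element is read as reporter mRNA in transiently transfected HepG2 cells. Exposure lasts 24 h; transcripts are amplified, fluorescently labelled and sized by capillary electrophoresis, with DMSO as baseline.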

Experiment [4] addresses Aryl hydrocarbon receptor (Homo sapiens) (UniProt P35869). Briefly: ATG_Ahr_CIS: Attagene CIS-FACTORIAL HepG2 Assay for human Aryl Hydrocarbon Receptor (Ahr) (AID 2282930). Particulars: HepG2 AhR cis-factorial reporter transcription; actives raise or lower the signal. In outline: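 Read-out: reporter mRNA quantified by RT-PCR with fluorescent primer extension and capillary electrophoresis. Human HepG2 liver cells carried transfected cis-promoter reporter units and were exposed to chemical for 24 h; gain or loss fitted relative to DMSO.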

Experiment [5] in a line: ATG_AP_1_CIS: Attagene CIS-FACTORIAL HepG2 Assay for human Activator Protein 1 (AP-1) (AID 2282931). The conditions noted are these: HepG2 Attagene cis-factorial AP-1 reporter mRNA; actives raise or lower the signal. In outline:
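Fluorescence of labelled PCR fragments separated by capillary electrophoresis gives reporter mRNA levels. HepG2 with transfected cis-regulated reporter units, 24 h exposure; DMSO serves as baseline for bidirectional curve fits.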

A short description of experiment [6]: ATG_BRE_CIS: Attagene CIS-FACTORIAL HepG2 Assay for human Bone Morphogenetic Protein (BMP) Response Element (BRE) (AID 2282933). Particulars: HepG2 BMP response element reporter, Attagene transcription factor profiling; actives raise or lower the signal. In outline: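 After a 24 h chemical treatment, transiently transfected HepG2 cells were lysed for RNA; reporter transcripts were quantified by fluorescent RT-PCR and capillary electrophoresis, normalised to DMSO.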

The target in experiment [7] is Retinoic acid receptor alpha (Homo sapiens) (UniProt P10276). In words: ATG_DR5_RAR_CIS: Attagene CIS-FACTORIAL HepG2 Assay for human Retinoic Acid Receptor Alpha (RARE), DR5 submotif (AID 2282934).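 On AC50: reporter responds to endogenous RAR alpha beta and gamma in HepG2 not RARA alone.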 The conditions noted are these: HepG2 Attagene cis-factorial RARE DR5 reporter, mRNA; actives raise or lower the signal. In short, it runs like this: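 Read-out: DR5-driven reporter transcript measured by RT-PCR, 6-FAM primer extension, HpaI digest and capillary electrophoresis. Human HepG2 liver cells carry transiently transfected cis-element reporter constructs; dosing lasts 24 h. Gain or loss of signal fitted against DMSO baseline.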
Sequence of Retinoic acid receptor alpha (Homo sapiens) (P10276 whole entry, looked up): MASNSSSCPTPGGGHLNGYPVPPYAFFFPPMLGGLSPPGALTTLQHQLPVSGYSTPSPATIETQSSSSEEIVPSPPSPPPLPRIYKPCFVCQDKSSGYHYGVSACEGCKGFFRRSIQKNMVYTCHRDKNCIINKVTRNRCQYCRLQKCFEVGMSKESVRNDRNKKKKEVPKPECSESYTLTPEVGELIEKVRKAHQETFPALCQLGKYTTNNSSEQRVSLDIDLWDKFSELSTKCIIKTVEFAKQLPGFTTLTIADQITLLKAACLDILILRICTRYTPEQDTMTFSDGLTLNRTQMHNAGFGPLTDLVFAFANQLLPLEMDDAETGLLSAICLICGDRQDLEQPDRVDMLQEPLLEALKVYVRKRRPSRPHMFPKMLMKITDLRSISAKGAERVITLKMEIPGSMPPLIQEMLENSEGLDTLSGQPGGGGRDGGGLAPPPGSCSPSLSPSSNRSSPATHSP

The target in experiment [8] is Transcription factor E2F1 (Homo sapiens) (UniProt Q01094). Briefly: ATG_E2F_CIS: Attagene CIS-FACTORIAL HepG2 Assay for human E2F Transcription Factor 1 (AID 2282935). Particulars: HepG2 Attagene cis-reporter, E2F reporter RNA transcripts; actives raise or lower the signal. In short, it runs like this: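 Liver-derived HepG2 cells expressing transfected promoter-driven reporter units received test chemical for 24 hours. Signal gains or losses were fitted bidirectionally against DMSO.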
Sequence of Transcription factor E2F1 (Homo sapiens) (Q01094 whole entry, looked up): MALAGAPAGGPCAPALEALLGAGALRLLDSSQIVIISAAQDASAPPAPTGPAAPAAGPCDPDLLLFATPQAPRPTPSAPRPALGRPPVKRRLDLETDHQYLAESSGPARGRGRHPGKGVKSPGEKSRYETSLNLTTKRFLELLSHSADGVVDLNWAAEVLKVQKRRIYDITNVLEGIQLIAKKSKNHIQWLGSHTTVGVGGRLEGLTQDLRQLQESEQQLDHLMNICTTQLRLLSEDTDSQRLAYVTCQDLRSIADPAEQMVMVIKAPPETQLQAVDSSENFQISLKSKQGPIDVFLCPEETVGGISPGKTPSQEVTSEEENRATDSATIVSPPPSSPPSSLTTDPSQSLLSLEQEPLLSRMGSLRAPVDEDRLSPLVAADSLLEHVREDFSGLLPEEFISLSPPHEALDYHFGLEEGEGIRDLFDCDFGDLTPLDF

The nature of experiment [9]: ATG_E_Box_CIS: Attagene CIS-FACTORIAL HepG2 Assay for human Enhancer Box (E-box) (AID 2282936). The conditions noted are these: HepG2 E-box cis-reporter transcription, actives raise or lower the signal. In outline:
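In this cell-based setup, HepG2 cells bearing transfected promoter-driven reporter units were exposed to chemicals for 24 h; reporter transcripts were amplified, 6-FAM-labelled, cut with HpaI and sized by capillary electrophoresis.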

The nature of experiment [10]: ATG_M_61_CIS: Attagene CIS-FACTORIAL HepG2 Assay for M61 Transcription Factor (Internal Marker) (AID 2282937). Particulars: HepG2 Attagene CIS-FACTORIAL M61 internal marker reporter; actives raise or lower the signal. In outline: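 This endpoint serves as an internal background control within a multiplexed HepG2 cis-reporter panel. Cells are exposed for 24 h; reporter mRNA is amplified, fluorescently labelled and sized by capillary electrophoresis, with DMSO as negative control.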

Experiment [11] can be described thus: ATG_EGR_CIS: Attagene CIS-FACTORIAL HepG2 Assay for human Early Growth Response 1 (EGR1) (AID 2282938). Particulars: HepG2 Attagene CIS-FACTORIAL EGR reporter mRNA; actives raise or lower the signal. In outline: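 HepG2, transient MRTU transfection (cis promoters), 24 h compound. RNA → RT (oligo-dT) → PCR → 6-FAM labelling → HpaI cut → CE fluorescence. Bidirectional fit, DMSO baseline.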

Experiment [12] can be described thus: ATG_M_19_CIS: Attagene CIS-FACTORIAL HepG2 Assay for M19 Transcription Factor (Internal Marker) (AID 2282939). The conditions noted are these: HepG2 Attagene CIS-FACTORIAL M19 internal marker reporter; actives raise or lower the signal. In short, it runs like this:
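In this multiplexed cell assay, transiently transfected HepG2 reporter units report endogenous transcription-factor activity; after 24 hours of treatment, labelled reporter cDNA fragments are quantified by capillary electrophoresis and fitted bidirectionally against DMSO.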

A short description of experiment [13]: ATG_Ets_CIS: Attagene CIS-FACTORIAL HepG2 Assay for human Erythroblast Transformation Specific (ETS) (AID 2282941). Particulars: HepG2 ETS cis-reporter transcription, actives raise or lower the signal. In outline: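 Bidirectional fit versus DMSO of reporter mRNA signal, detected by RT-PCR and capillary electrophoresis in HepG2 cells transiently transfected with cis-element reporters and dosed 24 h.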

Experiment [14] deals with Hepatocyte nuclear factor 3-beta (Homo sapiens) (UniProt Q9Y261). Briefly: ATG_FoxA2_CIS: Attagene CIS-FACTORIAL HepG2 Assay for human Forkhead box A2 (FOXA2) (AID 2282942). Particulars: HepG2 cis-reporter transcription factor activity, 24 h; actives raise or lower the signal. In outline:
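Cells: HepG2, transient multiplex reporter transfection. Exposure 24 h. Detection: reporter-specific RT-PCR, fluorescent labelling, restriction digest, capillary electrophoresis. Analysis: bidirectional curve fit, DMSO as negative control.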

Experiment [15] is described as follows: ATG_FoxO_CIS: Attagene CIS-FACTORIAL HepG2 Assay for human Forkhead box O (FoxO) (AID 2282943). The conditions noted are these: HepG2 Attagene cis-reporter, FoxO element, mRNA; actives raise or lower the signal. In short, it runs like this: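 Read-out: fluorescence of 6-FAM-labelled reporter cDNA fragments resolved by capillary electrophoresis. Transiently transfected HepG2 cells were dosed for 24 h; activity fitted in both directions relative to DMSO controls.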

The nature of experiment [16]: ATG_GATA_CIS: Attagene CIS-FACTORIAL HepG2 Assay for human GATA Binding Protein (AID 2282944). The conditions noted are these: HepG2 GATA cis-element reporter, Attagene multiplex mRNA; actives raise or lower the signal. In short, it runs like this: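 Measures endogenous transcription factor-driven reporter mRNA in HepG2 cells transiently carrying cis-regulated constructs. 24 h dosing; RNA via oligo(dT) reverse transcription, PCR, HpaI digestion, capillary electrophoresis; fitted relative to DMSO.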

A short description of experiment [17]: ATG_GLI_CIS: Attagene CIS-FACTORIAL HepG2 Assay for human Zinc Finger Protein GLI1 (AID 2282945). The conditions noted are these: HepG2, Attagene cis-factorial reporter mRNA, GLI element; actives raise or lower the signal. In short, it runs like this:
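Transiently transfected HepG2 cells report endogenous transcription factor activity via cis-element-driven reporter units. After 24 h compound exposure, reporter mRNA was measured by RT-PCR with capillary electrophoresis; bidirectional fitting against DMSO baseline.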

A short description of experiment [18]: ATG_AP_2_CIS: Attagene CIS-FACTORIAL HepG2 Assay for human Activator Protein 2 (AP-2) (AID 2282932). The conditions noted are these: HepG2 AP-2 cis-reporter, Attagene transcription factor profiling; actives raise or lower the signal. In outline:
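Liver-derived HepG2 line, cis-reporter system measuring endogenous factors; 24 h dosing; reporter mRNA detected by fluorescent RT-PCR and capillary electrophoresis.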

Experiment [19] in a line: ATG_ERE_CIS: Attagene CIS-FACTORIAL HepG2 Assay for Estrogen Response Element (ERE) (AID 2282940). Particulars: HepG2 ERE cis-reporter, Attagene RNA transcript; actives raise or lower the signal. In short, it runs like this:
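Measuring endogenous transcription factor output, the assay doses transfected HepG2 cells for 24 hours and quantifies reporter transcripts by fluorescent RT-PCR and capillary electrophoresis, with DMSO as baseline.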

Sequence of Aryl hydrocarbon receptor (Homo sapiens) (P35869 whole entry, looked up): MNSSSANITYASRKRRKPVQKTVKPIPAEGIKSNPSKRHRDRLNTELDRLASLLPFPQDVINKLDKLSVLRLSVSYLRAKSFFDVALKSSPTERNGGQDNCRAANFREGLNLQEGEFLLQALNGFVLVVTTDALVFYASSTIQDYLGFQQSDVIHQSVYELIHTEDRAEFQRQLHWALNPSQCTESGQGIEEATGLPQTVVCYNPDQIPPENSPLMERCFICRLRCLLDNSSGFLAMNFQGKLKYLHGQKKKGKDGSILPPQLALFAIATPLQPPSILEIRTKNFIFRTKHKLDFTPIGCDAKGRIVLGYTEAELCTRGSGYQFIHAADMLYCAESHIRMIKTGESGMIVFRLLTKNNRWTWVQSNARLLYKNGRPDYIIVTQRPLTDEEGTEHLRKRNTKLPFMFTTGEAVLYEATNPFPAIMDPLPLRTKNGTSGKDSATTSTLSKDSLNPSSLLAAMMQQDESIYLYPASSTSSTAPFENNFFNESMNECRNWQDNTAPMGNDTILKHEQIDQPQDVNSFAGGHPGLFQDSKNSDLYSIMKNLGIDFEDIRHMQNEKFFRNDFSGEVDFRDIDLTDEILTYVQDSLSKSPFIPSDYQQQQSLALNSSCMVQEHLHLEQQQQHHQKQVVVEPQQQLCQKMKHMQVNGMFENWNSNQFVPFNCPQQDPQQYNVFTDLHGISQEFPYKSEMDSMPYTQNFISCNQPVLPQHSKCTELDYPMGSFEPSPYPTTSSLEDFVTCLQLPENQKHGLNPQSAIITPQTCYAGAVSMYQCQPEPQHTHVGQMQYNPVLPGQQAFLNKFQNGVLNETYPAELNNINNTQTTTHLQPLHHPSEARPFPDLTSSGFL
Sequence of Hepatocyte nuclear factor 3-beta (Homo sapiens) (Q9Y261 whole entry, looked up): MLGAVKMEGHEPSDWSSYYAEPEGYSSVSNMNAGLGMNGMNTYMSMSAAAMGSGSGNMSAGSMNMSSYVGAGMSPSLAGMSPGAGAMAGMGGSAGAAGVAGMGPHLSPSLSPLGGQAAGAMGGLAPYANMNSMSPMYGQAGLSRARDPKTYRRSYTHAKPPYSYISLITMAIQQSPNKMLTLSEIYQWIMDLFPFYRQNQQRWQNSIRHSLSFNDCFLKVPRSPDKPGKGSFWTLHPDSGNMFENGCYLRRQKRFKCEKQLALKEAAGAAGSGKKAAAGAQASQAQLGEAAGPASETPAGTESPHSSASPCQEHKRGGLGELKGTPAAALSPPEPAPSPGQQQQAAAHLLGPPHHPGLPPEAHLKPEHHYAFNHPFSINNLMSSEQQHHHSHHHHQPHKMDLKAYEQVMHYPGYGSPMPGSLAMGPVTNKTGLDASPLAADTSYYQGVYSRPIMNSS

On to `Nc1ccc(Cc2ccc(N)cc2)cc1`, for which the outcome in experiment [1], in experiment [2], in experiment [3], in experiment [4], in experiment [5] and in experiment [6] was inactive. In addition, the molecule was called inactive in experiment [7], in experiment [8], in [9], in experiment [10], in experiment [11] and in [12]. Moreover, the outcome in experiment [13], in experiment [14], in [15], in experiment [16] and in experiment [17] was inactive.
`CCOC(=O)[C@]1(c2ccccc2)Oc2ccccc2[C@@H]1N`: the AC50 in experiment [1] is 20.3 µM (active); in experiment [2], 33 µM (active); in experiment [3] it was 52.4 µM (active); in experiment [5] it was 40 µM (active); in [6], 22.5 µM (active); in experiment [7], 13.6 µM (active). The concentration at half-maximal activity (AC50) in [11] was 33 µM (active); in experiment [15] it was 49.5 µM (active); in experiment [17], 59.5 µM (active). The molecule was classed as inactive in experiment [4], in experiment [8], in [9], in experiment [10], in experiment [12] and in experiment [13]. Also, the result in experiment [14] and in experiment [16] was inactive.
On to `Cc1ccc([N+](=O)[O-])cc1`, for which the molecule was classed as inactive in experiment [1], in [2], in [3], in experiment [4], in experiment [18] and in experiment [6]. Further, the call in [8], in experiment [9], in experiment [10], in experiment [11], in [12] and in [19] was inactive. Moreover, the result in experiment [13], in experiment [14], in experiment [15], in [16] and in experiment [17] was inactive.
Take `CO[C@@H]1[C@H](OC(=O)NC(=O)CCl)CC[C@]2(CO2)[C@H]1[C@@]1(C)O[C@@H]1CC=C(C)C`: the call in experiment [1], in [2], in experiment [4], in [18], in experiment [6] and in [7] was inactive. In addition, the molecule was called inactive in experiment [8], in experiment [9], in experiment [10], in experiment [11], in experiment [12] and in experiment [19]. Besides, the molecule was classed as inactive in [14], in [15], in [16] and in experiment [17]. Further, the AC50 is 10.2 µM (active) in [3] and 47.8 µM (active) in experiment [13].
With `CCNS(=O)(=O)C(F)(F)C(F)(F)C(F)(F)C(F)(F)C(F)(F)C(F)(F)C(F)(F)C(F)(F)F`, the AC50 is 45.3 µM (active) and 16.1 µM (active) and 15.7 µM (active) in experiment [1]; 33.4 µM (active) and 63.6 µM (active) and 35.3 µM (active) in experiment [6]; 96.5 µM (active) in [7]; 96.5 µM (active) in experiment [11]; 138 µM (active) in experiment [16]; 96.5 µM (active) in experiment [17]. Further, the molecule was called inactive in experiment [2], in [3], in [4], in [18], in experiment [7] and in experiment [8]. Moreover, the result in [9], in experiment [10], in experiment [11], in experiment [12], in [13] and in experiment [14] was inactive. The call in experiment [15], in experiment [16] and in [17] was inactive.
As to `c1ccc2c(c1)oc1ccccc12`, the call in [1], in experiment [2], in experiment [3], in experiment [5], in [18] and in experiment [6] was inactive. Moreover, the result in experiment [8], in experiment [9], in [10], in [11], in [12] and in [13] was inactive. Besides, the outcome in experiment [14], in experiment [15], in experiment [16] and in experiment [17] was inactive.

As usually defined, the AC50 is the concentration at which the activity in the assay is half-maximal.
